Reference: PubChem BioAssay (NCI)
About 79,000 compounds went through this panel and 15% of them were active in at least one assay; those are over-represented in the sample as a whole. Active and inactive are the calls of the source. No stated cut-off is given here; in the data, active means growth inhibition above about 70%; inactive means the rest.

Experiments:
[1] = NCI Yeast Anticancer Drug Screen. Data for the rad50 strain (AID 155);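 further: 0% = growth of vehicle-only cultures of the same strain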; conditions: S. cerevisiae rad50 strain growth inhibition, stronger effect = higher value
Method in brief: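 DNA repair mutant yeast, compound exposure, growth read-out; inhibition is taken relative to vehicle.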

[2] = NCI Yeast Anticancer Drug Screen. Data for the mec2-1 strain (AID 157); conditions: S. cerevisiae mec2-1 strain, stronger effect = higher value
Method in brief: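 Compounds were applied to mec2-1 yeast cells. Their growth was then compared with that of vehicle-treated cultures to give growth inhibition.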

[3] = NCI Yeast Anticancer Drug Screen. Data for the sgs1 mgt1 strain (AID 161);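 further: 0% = growth of cultures given vehicle only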; conditions: S. cerevisiae sgs1 mgt1 strain, stronger effect = higher value
Method in brief: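 This yeast growth screen uses a strain with defined DNA-repair lesions; compound-treated growth is compared with vehicle-treated growth.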

[4] = NCI Yeast Anticancer Drug Screen. Data for the cln2 rad14 strain (AID 165);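 further: 0% = growth equal to vehicle treated cultures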; conditions: S. cerevisiae cln2 rad14 strain, stronger effect = higher value
Method in brief: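 Strain: cln2 rad14 yeast, altered in cell cycle control and DNA damage repair. Read-out: growth inhibition vs vehicle.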

[5] = NCI Yeast Anticancer Drug Screen. Data for the bub3 strain (AID 167); conditions: S. cerevisiae bub3 mutant strain, stronger effect = higher value
Method in brief: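 In this screen, a yeast mutant lacking normal mitotic checkpoint function is challenged with compound. Relative growth versus vehicle gives the inhibition value.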

[6] = NCI Yeast Anticancer Drug Screen. Data for the mlh1 rad18 strain (AID 175); conditions: S. cerevisiae mlh1 rad18 strain growth inhibition, stronger effect = higher value
Method in brief: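 A repair-deficient yeast strain is exposed to test compound, and growth is scored relative to vehicle-treated controls.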

[7] = at 5.0 µM (retest, dose inferred, filed as 0.5)
[8] = at 50.0 µM (retest, dose inferred, filed as 5.0)

Measured: growth inhibition

COC1=CC(C)(C)C=C([Se][Se]C2=CC(C)(C)C=C(OC)C2=O)C1=O
inactive: [4]; at 50.0 µM 68.5% | [5]; [8] 61% | [5]; at 50.0 µM 64.7%
active: [1]; [7] 82% | [1]; [8] 79% | [1]; at 50.0 µM 83.5% | [2]; [7] 83% | [2]; [8] 76% | [2]; at 50.0 µM 88.9% | [3]; [7] 86% | [3]; [8] 87% | [3]; at 50.0 µM 83% | [4]; [7] 77% | [4]; [8] 75% | [5]; [7] 71% | [6]; [7] 81% | [6]; [8] 79% | [6]; at 50.0 µM 85.5%

C1CC[N-]CC1.C1CC[N-]CC1.N#CO.[Ag]
active: [1]; [7] 99% | [1]; [8] 99% | [1]; at 50.0 µM 99.2% | [2]; [7] 100% | [2]; [8] 99% | [2]; at 50.0 µM 99.5% | [3]; [7] 100% | [3]; [8] 99% | [3]; at 50.0 µM 99.4% | [4]; [7] 99% | [4]; [8] 99% | [4]; at 50.0 µM 99% | [5]; [7] 99% | [5]; [8] 99% | [5]; at 50.0 µM 99.6% | [6]; [7] 99% | [6]; [8] 99% | [6]; at 50.0 µM 99.3%

C=C(C)C1(CCCC)C(=O)NC(=S)NC1=O
inactive: [1]; [7] 0% | [1]; [8] 60% | [1]; at 50.0 µM 29.9% | [2]; [7] -18% | [2]; [8] 49% | [2]; at 50.0 µM 11.8% | [3]; [7] -14% | [3]; [8] 61% | [3]; at 50.0 µM 34.8% | [4]; [7] -18% | [4]; [8] 51% | [4]; at 50.0 µM -28.1% | [5]; [7] -7% | [5]; [8] 45% | [5]; at 50.0 µM 39% | [6]; [7] -2% | [6]; at 50.0 µM 40%
active: [6]; [8] 85%

CC(C)c1cccc(C(C)C)c1NC(=O)C(=O)CC(=O)CC(c1ccccc1)c1c(O)c2ccccc2oc1=O (configuration not stated)
active: [3]; at 50.0 µM 71% | [5]; at 50.0 µM 70.7%
inactive: [1]; [7] 8% | [1]; [8] 8% | [1]; at 50.0 µM 59.4% | [2]; [7] -12% | [2]; [8] -12% | [2]; at 50.0 µM 43% | [3]; [7] 11% | [3]; [8] 11% | [4]; [7] -2% | [4]; [8] -2% | [4]; at 50.0 µM 55.2% | [5]; [7] -1% | [5]; [8] -1% | [6]; [7] 7% | [6]; [8] 7% | [6]; at 50.0 µM 58.6%

O=C(Cl)c1ccccn1
active: [1]; [8] 98% | [1]; at 50.0 µM 99.5% | [2]; [8] 99% | [2]; at 50.0 µM 99.5% | [3]; [8] 99% | [3]; at 50.0 µM 77.8% | [4]; [8] 99% | [4]; at 50.0 µM 99.3% | [5]; [8] 99% | [5]; at 50.0 µM 99.3% | [6]; [8] 99% | [6]; at 50.0 µM 99.5%
inactive: [1]; [7] 6% | [2]; [7] 7% | [3]; [7] 7% | [4]; [7] 6% | [5]; [7] 4% | [6]; [7] 1%

CCCCCCCCCCCCCCCCCC[N+](C)(C)C
active: [1]; [7] 98% | [1]; [8] 96% | [1]; at 50.0 µM 88.5% | [2]; [7] 99% | [2]; [8] 97% | [2]; at 50.0 µM 91.4% | [3]; [7] 99% | [3]; [8] 95% | [3]; at 50.0 µM 89.8% | [4]; [7] 99% | [4]; [8] 95% | [4]; at 50.0 µM 89.9% | [5]; [7] 99% | [5]; [8] 96% | [5]; at 50.0 µM 87% | [6]; [7] 97% | [6]; [8] 96% | [6]; at 50.0 µM 89.8%

CCCCC1C(=O)NC(=S)N(c2ccccc2)C1=O (configuration not stated)
inactive: [1]; [7] -4% | [1]; [8] -1% | [1]; at 50.0 µM -1.75% | [2]; [7] -3% | [2]; [8] 11% | [2]; at 50.0 µM -1.25% | [3]; [7] 3% | [3]; [8] 17% | [3]; at 50.0 µM 7.5% | [4]; [7] -2% | [4]; [8] -7% | [4]; at 50.0 µM 34.2% | [5]; [7] 0% | [5]; [8] 4% | [5]; at 50.0 µM 11.1% | [6]; [7] -9% | [6]; [8] 1% | [6]; at 50.0 µM 13.8%

FC(F)(F)c1nc2ccc(SSc3ccc4nc(C(F)(F)F)[nH]c4c3)cc2[nH]1
inactive: [1]; [7] -8% | [1]; [8] 17% | [2]; [7] 13% | [2]; [8] 20% | [3]; [7] -3% | [3]; [8] 12% | [4]; [7] 8% | [4]; [8] -32% | [5]; [7] 1% | [5]; [8] 14% | [6]; [7] 2% | [6]; [8] -6%
active: [1]; at 50.0 µM 96% | [2]; at 50.0 µM 93.8% | [3]; at 50.0 µM 96.6% | [4]; at 50.0 µM 92.3% | [5]; at 50.0 µM 95.5% | [6]; at 50.0 µM 97.2%

CC1(O)CC([CH2][Hg][I])OC([CH2][Hg][I])C1 (configuration not stated)
active: [1]; [7] 99% | [1]; [8] 99% | [1]; at 50.0 µM 96.3% | [2]; [7] 99% | [2]; [8] 99% | [2]; at 50.0 µM 98.3% | [3]; [7] 100% | [3]; [8] 99% | [3]; at 50.0 µM 96% | [4]; [7] 99% | [4]; [8] 98% | [4]; at 50.0 µM 98% | [5]; [7] 99% | [5]; [8] 98% | [5]; at 50.0 µM 98.6% | [6]; [7] 99% | [6]; [8] 99% | [6]; at 50.0 µM 91.6%
